PubChem BioAssay (EPA / NIEHS)
Where a structure was tested more than once in an assay, its records may differ in their call. Active and inactive are the calls of the source. The calls were made as follows: active = hit-call score of the fitted dose curve at least 0.9, where 1 is the maximum; inactive = score below 0.9.

Experiments:
[1] = CEETOX_H295R_PROG: CeeTox H295R High-throughput Steroidogenesis Assay for Progesterone (PROG) (AID 2283442); details: actives raise or lower the signal;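 as to AC50: human H295R adrenal cells primed with 10 µM forskolin before dosing; progesterone secreted into medium by H295R cells measured by HPLC-MS/MS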
How it was run: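 Steps: seed H295R cells and let them adhere overnight; prime 48 h with 10 uM forskolin; dose with compound in DMSO at 0.1% final for 48 h; extract medium steroids with MTBE; measure progesterone by LC-MS/MS. MTT viability was run in the same wells.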

[2] = read-out: Tumor necrosis factor receptor superfamily member 6 (Homo sapiens) (UniProt P25445); assay: LTEA_HepaRG_FAS: Life Technologies and Expression Analysis (LTEA) Assay for Fas cell surface death receptor (FAS) using HepaRG (AID 2283447); details: mRNA level, 48 h; actives raise or lower the signal
How it was run: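 Differentiated HepaRG cells in serum-free induction medium were exposed 48 h to 8 half-log concentrations up to 100 uM in 0.5% DMSO, in duplicate. FAS mRNA was measured by qRT-PCR normalised to ACTB, GAPDH and POLR2A; bidirectional fit versus DMSO.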

[3] = read-out: Fatty acid synthase (Homo sapiens) (UniProt P49327); assay: LTEA_HepaRG_FASN: Life Technologies and Expression Analysis (LTEA) Assay for Fatty Acid Synthase (FASN) using HepaRG (AID 2283448); details: mRNA level, 48 h; actives raise or lower the signal;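 as to AC50: differentiated human HepaRG liver cells in serum-free induction medium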
How it was run: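 Cells were plated, cultured 48 h, switched to serum-free induction medium, then dosed in duplicate (max 100 uM, half-log dilutions, 0.5% DMSO) for 48 h. RNA was then isolated and FASN quantified by qRT-PCR.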

[4] = read-out: Cyclin Dependent Kinase Inhibitor 1A (CDKN1A), CDKN1A (gene 1026); assay: LTEA_HepaRG_CDKN1A: Life Technologies and Expression Analysis (LTEA) Assay for Cyclin Dependent Kinase Inhibitor 1A (CDKN1A) using HepaRG (AID 2283450); details: mRNA level, 48 h; actives raise or lower the signal
How it was run: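 Read-out is CDKN1A mRNA by TaqMan qRT-PCR, normalized to three housekeeping genes and fitted in both directions against the DMSO baseline. Human HepaRG cells were treated 48 h with test chemicals up to 100 uM in half-log steps, 0.5% DMSO.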

[5] = read-out: Cyclin D1 (CCND1), CCND1 (gene 595); assay: LTEA_HepaRG_CCND1: Life Technologies and Expression Analysis (LTEA) Assay for Cyclin D1 (CCND1) using HepaRG (AID 2283451); details: mRNA level, 48 h; actives raise or lower the signal;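 as to AC50: differentiated human HepaRG liver cells in serum-free induction medium; TaqMan qRT-PCR transcript level normalised to ACTB GAPDH and POLR2A housekeeping genes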
How it was run: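 HepaRG plated 48 h, medium switched to serum-free induction medium, chemicals added in duplicate (top 100 uM, half-log steps, 0.5% DMSO) for 48 h, cells lysed, RNA measured by TaqMan qRT-PCR.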

[6] = read-out: flavin-containing dimethylaniline monooxygenases 3 (FMO3), FMO3 (gene 2328); assay: LTEA_HepaRG_FMO3: Life Technologies and Expression Analysis (LTEA) Assay for flavin-containing dimethylaniline monooxygenases 3 (FMO3) using HepaRG (AID 2283453); details: mRNA level, 48 h; actives raise or lower the signal;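 as to AC50: differentiated human HepaRG liver cells in serum-free induction medium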
How it was run: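 FMO3 transcript quantified by TaqMan qRT-PCR against three housekeeping genes after 48 h chemical exposure of HepaRG cells. Eight-point half-log series, top 100 uM, 0.5% DMSO vehicle; phenobarbital 1mM induction control; up- or down-regulation fitted.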

[7] = read-out: CFLAR gene, CFLAR (gene 8837); assay: LTEA_HepaRG_CFLAR: Life Technologies and Expression Analysis (LTEA) Assay for CFLAR gene using HepaRG (AID 2283455); details: mRNA level, 48 h; actives raise or lower the signal
How it was run: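 qRT-PCR read-out (Fluidigm/TaqMan) of CFLAR mRNA, normalized to three housekeeping genes, in differentiated human HepaRG cells after 48 h chemical exposure; 8-point half-log series from 100 uM in 0.5% DMSO; bidirectional curve fitting versus DMSO.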

[8] = read-out: Forkhead box O1 (FOXO1), FOXO1 (gene 2308); assay: LTEA_HepaRG_FOXO1: Life Technologies and Expression Analysis (LTEA) Assay for Forkhead box O1 (FOXO1) using HepaRG (AID 2283456); details: mRNA level, 48 h; actives raise or lower the signal
How it was run: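 HepaRG, 48 h exposure, 8-pt half-log series from 100 uM in 0.5% DMSO, duplicates; Fluidigm qRT-PCR mRNA, housekeeping-normalised; bidirectional fit vs DMSO baseline.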

[9] = CEETOX_H295R_TESTO: CeeTox H295R High-throughput Steroidogenesis Assay for Testosterone (TESTO) (AID 2283457); details: actives raise or lower the signal;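 as to AC50: cells exposed to chemicals for 48 h before medium collection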
How it was run: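 H295R, passage ≤10, 48 h dosing; media extracted with MTBE → HPLC-MS/MS for testosterone; 7-pt standard curve sets LLOQ/ULOQ; bidirectional fit vs DMSO; MTT viability same wells.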

[10] = read-out: growth arrest and DNA damage 45 (GADD45A), GADD45A (gene 1647); assay: LTEA_HepaRG_GADD45A: Life Technologies and Expression Analysis (LTEA) Assay for growth arrest and DNA damage 45 (GADD45A) using HepaRG (AID 2283458); details: mRNA level, 48 h; actives raise or lower the signal
How it was run: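 Transcript induction or loss, quantified by TaqMan qRT-PCR against three housekeeping genes, is the read-out. HepaRG cells received chemicals for 48 h across eight half-log concentrations from 100 uM in 0.5% DMSO; gain and loss fitted relative to DMSO.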

[11] = read-out: Forkhead box O3 (FOXO3), FOXO3 (gene 2309); assay: LTEA_HepaRG_FOXO3: Life Technologies and Expression Analysis (LTEA) Assay for Forkhead box O3 (FOXO3) using HepaRG (AID 2283459); details: mRNA level, 48 h; actives raise or lower the signal
How it was run: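 qRT-PCR readout of FOXO3 transcript, normalized to three housekeeping genes (ACTB, GAPDH, POLR2A); gain or loss fitted against 0.5% DMSO vehicle. HepaRG cells, 48 h chemical exposure, 8-point half-log series, top 100 uM.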

[12] = read-out: ABC Transporter (ABCB1), ABCB1 (gene 5243); assay: LTEA_HepaRG_ABCB1: Life Technologies and Expression Analysis (LTEA) Assay for ABC Transporter (ABCB1) using HepaRG (AID 2283460); details: mRNA level, 48 h; actives raise or lower the signal
How it was run: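 HepaRG, 48 h exposure, 8-pt half-log series from 100 uM, 0.5% DMSO vehicle, duplicates. Readout: ABCB1 transcript by Fluidigm TaqMan qRT-PCR, housekeeping-normalized; bidirectional curve fit vs DMSO baseline.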

[13] = read-out: growth arrest and DNA damage 45 (GADD45B), GADD45B (gene 4616); assay: LTEA_HepaRG_GADD45B: Life Technologies and Expression Analysis (LTEA) Assay for growth arrest and DNA damage 45 (GADD45B) using HepaRG (AID 2283461); details: mRNA level, 48 h; actives raise or lower the signal
How it was run: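 HepaRG, ~100,000 cells/well, 48 h plating; serum-free induction medium; cpd 100 uM top, half-log x8, 0.5% DMSO, duplicate, 48 h; lysis in RLT, RNA isolation, qRT-PCR; norm ACTB/GAPDH/POLR2A; bidirectional fit vs DMSO.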

[14] = read-out: ABC Transporter (ABCC3), ABCC3 (gene 8714); assay: LTEA_HepaRG_ABCC3: Life Technologies and Expression Analysis (LTEA) Assay for ABC Transporter (ABCC3) using HepaRG (AID 2283462); details: mRNA level, 48 h; actives raise or lower the signal
How it was run: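 Human HepaRG, 48 h dosing, 8-pt half-log series from 100 uM, 0.5% DMSO vehicle, duplicates. ABCC3 mRNA by TaqMan qRT-PCR, housekeeping-normalized; bidirectional curve fit vs DMSO.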

[15] = read-out: ABC Transporter (ABCB11), ABCB11 (gene 8647); assay: LTEA_HepaRG_ABCB11: Life Technologies and Expression Analysis (LTEA) Assay for ABC Transporter (ABCB11) using HepaRG (AID 2283463); details: mRNA level, 48 h; actives raise or lower the signal
How it was run: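 HepaRG, 48 h exposure, 8-pt half-log CRC top 100 uM, 0.5% DMSO vehicle, duplicates. Readout: TaqMan qRT-PCR of ABCB11 mRNA, housekeeping-normalized (ACTB/GAPDH/POLR2A). Bidirectional fit vs DMSO baseline.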

[16] = read-out: ABC Transporter (ABCC2), ABCC2 (gene 1244); assay: LTEA_HepaRG_ABCC2: Life Technologies and Expression Analysis (LTEA) Assay for ABC Transporter (ABCC2) using HepaRG (AID 2283464); details: mRNA level, 48 h; actives raise or lower the signal
How it was run: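 HepaRG, 48 h post-plating; serum-free induction medium; cpd 8-pt, 100 uM top, half-log, 0.5% DMSO, duplicate, 48 h. Readout: ABCC2 mRNA by qRT-PCR, norm. ACTB/GAPDH/POLR2A. Bidirectional fit vs DMSO baseline.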

[17] = read-out: Broad substrate specificity ATP-binding cassette transporter ABCG2 (Homo sapiens) (UniProt Q9UNQ0); assay: LTEA_HepaRG_ABCG2: Life Technologies and Expression Analysis (LTEA) Assay for ABC Transporter (ABCG2) using HepaRG (AID 2283465); details: mRNA level, 48 h; actives raise or lower the signal
How it was run: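 HepaRG, 48 h exposure, 8-pt half-log series from 100 uM, 0.5% DMSO vehicle, duplicates. Readout: ABCG2 transcript by qRT-PCR (Fluidigm array), housekeeping-normalized; bidirectional curve fit relative to DMSO baseline.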

[18] = read-out: ATP-citrate lyase (ACLY), ACLY (gene 47); assay: LTEA_HepaRG_ACLY: Life Technologies and Expression Analysis (LTEA) Assay for ATP-citrate lyase (ACLY) using HepaRG (AID 2283466); details: mRNA level, 48 h; actives raise or lower the signal
How it was run: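 qRT-PCR readout of ACLY transcript after 48 h chemical treatment of HepaRG cells; expression normalized to three housekeeping genes. Eight-point half-log series, highest 100 uM, 0.5% DMSO vehicle. Gain or loss fitted against DMSO baseline.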

[19] = read-out: Peroxisomal acyl-coenzyme A oxidase 1 (ACOX1) gene, ACOX1 (gene 51); assay: LTEA_HepaRG_ACOX1: Life Technologies and Expression Analysis (LTEA) Assay for Peroxisomal acyl-coenzyme A oxidase 1 (ACOX1) gene using HepaRG (AID 2283467); details: mRNA level, 48 h; actives raise or lower the signal
How it was run: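 HepaRG, 48 h chemical exposure, 8-pt half-log series from 100 uM top, 0.5% DMSO vehicle, duplicates. Readout: ACOX1 mRNA by Fluidigm qRT-PCR, housekeeping-normalized; bidirectional fit vs DMSO baseline.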

[20] = read-out: Cyclin D2 (CCND2), CCND2 (gene 894); assay: LTEA_HepaRG_CCND2: Life Technologies and Expression Analysis (LTEA) Assay for Cyclin D2 (CCND2) using HepaRG (AID 2283449); details: mRNA level, 48 h; actives raise or lower the signal;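 also: CCND2 transcript measured by TaqMan qRT-PCR and normalised to three housekeeping genes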
How it was run: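 HepaRG, 48 h dosing, 8-pt half-log curve from 100 uM, 0.5% DMSO; duplicate wells. Readout: CCND2 transcript by microfluidic qRT-PCR, housekeeping-normalised; bidirectional fit vs DMSO baseline.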

Measured: AC50

Chain of Fatty acid synthase (Homo sapiens) (P49327 whole entry, looked up): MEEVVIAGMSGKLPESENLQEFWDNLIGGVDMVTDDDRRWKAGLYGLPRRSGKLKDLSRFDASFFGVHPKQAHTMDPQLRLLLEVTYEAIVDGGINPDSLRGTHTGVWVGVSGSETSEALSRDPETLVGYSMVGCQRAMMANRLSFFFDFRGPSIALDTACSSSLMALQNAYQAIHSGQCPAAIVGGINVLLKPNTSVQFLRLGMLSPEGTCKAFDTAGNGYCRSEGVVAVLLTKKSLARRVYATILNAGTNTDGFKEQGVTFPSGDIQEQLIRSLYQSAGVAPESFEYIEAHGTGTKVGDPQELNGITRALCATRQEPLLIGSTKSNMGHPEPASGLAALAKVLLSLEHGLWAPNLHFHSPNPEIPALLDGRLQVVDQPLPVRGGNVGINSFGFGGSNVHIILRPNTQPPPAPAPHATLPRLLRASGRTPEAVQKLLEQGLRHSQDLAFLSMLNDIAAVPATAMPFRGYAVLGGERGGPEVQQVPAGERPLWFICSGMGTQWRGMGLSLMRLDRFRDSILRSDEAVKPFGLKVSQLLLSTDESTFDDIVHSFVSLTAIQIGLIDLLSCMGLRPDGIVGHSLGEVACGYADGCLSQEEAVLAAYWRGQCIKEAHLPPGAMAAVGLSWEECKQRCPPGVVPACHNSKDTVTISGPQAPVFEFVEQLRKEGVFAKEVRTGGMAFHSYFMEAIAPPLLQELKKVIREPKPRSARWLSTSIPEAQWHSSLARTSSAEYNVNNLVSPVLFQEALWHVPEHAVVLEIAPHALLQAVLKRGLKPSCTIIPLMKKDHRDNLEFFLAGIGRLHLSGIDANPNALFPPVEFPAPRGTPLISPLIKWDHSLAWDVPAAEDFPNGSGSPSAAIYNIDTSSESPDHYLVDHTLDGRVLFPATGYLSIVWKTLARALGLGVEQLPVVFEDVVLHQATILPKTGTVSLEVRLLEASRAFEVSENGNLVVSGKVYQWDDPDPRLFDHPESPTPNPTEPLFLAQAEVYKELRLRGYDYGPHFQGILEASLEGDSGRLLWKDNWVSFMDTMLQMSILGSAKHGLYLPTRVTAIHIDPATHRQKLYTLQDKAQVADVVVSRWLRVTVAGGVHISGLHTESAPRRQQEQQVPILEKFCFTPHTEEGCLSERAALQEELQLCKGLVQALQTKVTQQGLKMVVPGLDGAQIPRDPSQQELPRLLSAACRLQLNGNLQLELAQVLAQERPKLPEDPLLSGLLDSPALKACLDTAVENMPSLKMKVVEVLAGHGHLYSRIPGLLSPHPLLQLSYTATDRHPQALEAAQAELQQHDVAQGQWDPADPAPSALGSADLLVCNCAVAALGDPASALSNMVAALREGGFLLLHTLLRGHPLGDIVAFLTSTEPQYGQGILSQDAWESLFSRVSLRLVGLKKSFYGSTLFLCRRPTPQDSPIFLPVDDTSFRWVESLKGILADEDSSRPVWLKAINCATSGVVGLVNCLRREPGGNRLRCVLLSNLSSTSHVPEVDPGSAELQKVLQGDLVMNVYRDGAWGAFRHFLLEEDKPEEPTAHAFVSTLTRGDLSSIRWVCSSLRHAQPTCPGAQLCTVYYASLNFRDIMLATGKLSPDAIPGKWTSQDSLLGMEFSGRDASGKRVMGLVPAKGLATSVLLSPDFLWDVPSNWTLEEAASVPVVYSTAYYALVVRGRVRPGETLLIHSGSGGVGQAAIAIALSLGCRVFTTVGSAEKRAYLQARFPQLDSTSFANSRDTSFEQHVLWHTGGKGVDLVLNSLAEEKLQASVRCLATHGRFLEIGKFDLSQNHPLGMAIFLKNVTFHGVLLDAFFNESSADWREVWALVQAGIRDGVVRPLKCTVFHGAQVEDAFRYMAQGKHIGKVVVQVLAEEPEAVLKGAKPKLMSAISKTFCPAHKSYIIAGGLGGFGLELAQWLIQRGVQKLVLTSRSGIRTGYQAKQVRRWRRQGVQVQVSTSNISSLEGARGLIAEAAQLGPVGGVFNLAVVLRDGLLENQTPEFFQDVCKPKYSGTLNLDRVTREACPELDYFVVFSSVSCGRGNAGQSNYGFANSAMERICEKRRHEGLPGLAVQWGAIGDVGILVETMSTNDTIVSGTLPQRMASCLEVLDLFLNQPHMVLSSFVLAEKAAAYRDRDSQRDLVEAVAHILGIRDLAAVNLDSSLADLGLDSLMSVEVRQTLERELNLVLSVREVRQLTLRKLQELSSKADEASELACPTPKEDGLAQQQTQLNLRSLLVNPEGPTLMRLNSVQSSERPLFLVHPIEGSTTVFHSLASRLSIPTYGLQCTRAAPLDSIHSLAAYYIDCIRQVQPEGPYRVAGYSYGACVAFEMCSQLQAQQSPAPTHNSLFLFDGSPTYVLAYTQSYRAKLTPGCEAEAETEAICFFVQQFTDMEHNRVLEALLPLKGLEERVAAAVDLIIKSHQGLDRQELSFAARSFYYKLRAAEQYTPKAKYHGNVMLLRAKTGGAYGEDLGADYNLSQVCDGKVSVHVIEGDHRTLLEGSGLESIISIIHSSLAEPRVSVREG
Chain of Broad substrate specificity ATP-binding cassette transporter ABCG2 (Homo sapiens) (Q9UNQ0 whole entry, looked up): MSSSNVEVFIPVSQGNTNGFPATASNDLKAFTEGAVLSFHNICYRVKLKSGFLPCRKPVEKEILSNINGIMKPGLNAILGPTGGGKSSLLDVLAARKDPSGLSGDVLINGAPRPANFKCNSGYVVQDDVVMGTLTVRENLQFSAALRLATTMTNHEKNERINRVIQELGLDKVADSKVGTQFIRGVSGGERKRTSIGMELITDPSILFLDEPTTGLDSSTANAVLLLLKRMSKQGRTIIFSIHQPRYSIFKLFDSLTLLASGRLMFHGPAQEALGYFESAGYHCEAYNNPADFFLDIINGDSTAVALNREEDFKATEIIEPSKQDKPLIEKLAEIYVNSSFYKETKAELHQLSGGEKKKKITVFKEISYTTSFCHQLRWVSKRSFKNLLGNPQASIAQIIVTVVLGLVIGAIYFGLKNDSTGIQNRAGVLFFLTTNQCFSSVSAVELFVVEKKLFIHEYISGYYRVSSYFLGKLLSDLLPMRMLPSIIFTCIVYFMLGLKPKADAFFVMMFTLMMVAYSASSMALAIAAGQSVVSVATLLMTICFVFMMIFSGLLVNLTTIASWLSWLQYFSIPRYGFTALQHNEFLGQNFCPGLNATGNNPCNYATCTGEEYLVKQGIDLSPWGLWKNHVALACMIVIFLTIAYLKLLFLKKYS

CCOP(=S)(OCC)Oc1nc(Cl)c(Cl)cc1Cl
active: [1] 39.3 µM | [9] 62.6 µM
not listed: [20]
inactive: all other assays above

Fc1ccc(C2(Cn3cncn3)OC2c2ccccc2Cl)cc1 (stereo not drawn)
inactive: [1]

C1CCC(NC2CCCCC2)CC1
active: [1] 12.7 µM

COc1cc(-c2ccc(N)c(OC)c2)ccc1N
inactive: [1] | [2] | [3] | [20] | [4] | [5] | [6] | [7] | [8] | [10] | [11] | [12] | [13] | [14] | [15] | [16] | [17] | [18] | [19]
active: [1] 35.4 µM | [3] 55.6 µM | [5] 32.7 µM | [6] 72.6 µM | [12] 50 µM | [13] 50 µM | [15] 71.5 µM | [16] 50 µM | [17] 25 µM

CCOP(=S)(OCC)SCSP(=S)(OCC)OCC
active: [1] 4.53 µM | [3] 90.8 µM | [10] 56.6 nM | [13] 0.0743 µM | [16] 50 µM | [18] 78.7 µM
not listed: [9]
inactive: all other assays above

CN(CCCC(=O)c1cccnc1)N=O
inactive: [1] | [9]

C(=NC1CCCCC1)=NC1CCCCC1
inactive: [1]

CCCCCCCCC(=O)NCc1ccc(O)c(OC)c1
inactive: [1]

CCOP(=S)(OCC)SCCS(=O)(=O)CC
active: [1] 19.2 µM
